# Compound activity from PubChem.
# LDHA inh – blocks human lactate dehydrogenase A; AID 1347041; activity change, % (values are at about 110 or 230 µM); purified LDHA, NADH/diaphorase-resazurin fluorescence; active compounds read low; hit rate 0.15% among 480,000; P00338; in the data active = activity change below about -30%; inconclusive = mostly about -25% to -30%
#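 Human LDH5 (2 nM) was incubated with 0.06 mM NADH and 0.2 mM pyruvate for 5 min at room temperature in Tris pH 7.4. Remaining NADH was coupled through diaphorase/resazurin, and resorufin fluorescence was read at 0 and 20 min.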
# TDP1 cell CPT – growth inhibition of DT40 Tdp1-/-;hTDP1 cells with camptothecin (screen for TDP1 inhibitors); hit rate 12% among 420,000; chicken DT40 Tdp1-/-;hTDP1 cells + 20 nM CPT, ATP luminescence, 48 h; AID 686979; Potency, µM (highest dose often 46.2 µM), actives largely listed as inhibitors; also: nearly all actives have a fitted effect of over 55% in size
#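 Cell growth measured by CellTiter-Glo luminescence after a minimum 48 h, 37 C compound exposure with 20 nM CPT in Tdp1-knockout DT40 cells stably expressing hTDP1, seeded 400/well; qHTS titration format.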
# DT40 TDP1 no CPT – qHTS for Inhibitors of human tyrosyl-DNA phosphodiesterase 1 (TDP1): qHTS in cells in absence of CPT. hit rate 15% among 420,000. Potency, µM (titrated, usually from 46.2 µM), hits mostly inhibitors. DT40 Tdp1-/- hTDP1 cells, no CPT, ATP luminescence, 48 h. AID 686978, 2013; also: nearly all actives have a fitted effect of over 55% in size
#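 No-CPT arm: Tdp1-/-;hTDP1 DT40 cells (400/well) plus compounds, incubated ≥48 hr at 37 °C. Readout CellTiter-Glo luminescence.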
# VP16 counter – counter-screen for ROR gamma inhibitors: Gal4-VP16 reporter; Drosophila S2 Gal4-VP16 UAS-luciferase, luminescence, 20 h; Potency, µM (titrated, usually from 53.6 µM), hits mostly inhibitors; hit rate 3.5% among 310,000;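 also: Gal4-VP16 expression switched on by copper sulfate through the metallothionein promoter; nearly all actives have a fitted effect of over 50% in size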
# RORg inh – inhibitors of mouse ROR gamma transcriptional activity | AID 2551 | hit rate 5.4% among 310,000 | Drosophila S2 Gal4-RORgamma UAS-luciferase reporter, 20 h | Potency, µM (titrated, usually from 53.6 µM), actives largely listed as inhibitors | P51450; also: nearly all actives have a fitted effect of over 60% in size
# Target sequence (P51450 whole entry, looked up, the tested form may be a part): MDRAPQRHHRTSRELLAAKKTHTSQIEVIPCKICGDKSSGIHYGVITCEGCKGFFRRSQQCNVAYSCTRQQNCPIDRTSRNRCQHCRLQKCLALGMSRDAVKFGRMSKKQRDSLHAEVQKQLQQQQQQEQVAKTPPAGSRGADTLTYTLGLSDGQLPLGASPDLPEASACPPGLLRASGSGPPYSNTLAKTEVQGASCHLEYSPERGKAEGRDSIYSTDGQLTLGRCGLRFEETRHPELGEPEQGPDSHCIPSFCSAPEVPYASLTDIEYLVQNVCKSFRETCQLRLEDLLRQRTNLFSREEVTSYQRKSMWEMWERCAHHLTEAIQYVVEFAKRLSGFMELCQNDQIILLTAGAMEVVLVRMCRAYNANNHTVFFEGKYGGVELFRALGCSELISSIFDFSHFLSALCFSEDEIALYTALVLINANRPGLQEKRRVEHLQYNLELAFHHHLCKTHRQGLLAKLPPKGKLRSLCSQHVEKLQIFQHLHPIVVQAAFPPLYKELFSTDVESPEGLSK
#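 Drosophila Schneider cells stably carrying a metallothionein-driven Gal4 DBD–ROR gamma fusion and a UAS-Photinus luciferase reporter were exposed to compound for 1 hr, then induced with copper sulfate (700 uM final) for 20 hr at ambient temperature before luminescence reading.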
# IL-1B inflam inh – inflammasome signaling inhibition, IL-1 beta readout. THP-1 LPS/ATP IL-1B secretion, AlphaLISA, 16 h; active compounds read low. activity change, % at 57.5 µM. hit rate 4.7% among 360,000; in the data active = activity change below about -50%; inconclusive = mostly about -30% to -49%
#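 THP-1 cells pretreated 1 hr with compounds (up to 57.5 uM final), then stimulated with LPS (250 ng/mL final) plus ATP (1.25 mM final); secreted IL-1B measured by AlphaLISA after 16 hr, decreased signal indicating inhibition.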
# Hits are given with their value; - = inactive; ? = inconclusive; . = no result shown; ! = a repeat was not active. In the library only some 18% were active in any assay of this set; here they are far more common. Unless noted, calls follow the shape of the dose curve; as a rule, active = well fitted curve in the direction sought with a large enough effect; inconclusive = small, poorly fitted or top-dose-only effect, or another doubt; inactive = no such curve, though single readings can be large; an effect the other way counts as inactive or inconclusive.
SMILES,LDHA inh,TDP1 cell CPT,DT40 TDP1 no CPT,VP16 counter,RORg inh,IL-1B inflam inh
Cc1c(O)ccc2c(CN3CCN(c4ccccc4)CC3)cc(=O)oc12,-,.,.,.,.,.
CC(C)Oc1ccc(OCCCN2CCCCCC2)cc1,-,-,-,-,-,-
Nc1cc(=O)[nH]c(SCc2ccccc2)n1,-,-,-,.,.,-
O=C(c1cc2ccccc2oc1=O)N1CCN(S(=O)(=O)c2ccc(F)cc2)CC1,-,.,.,.,.,.
CC1(C)OC2CC3C4CCC5=CC(=O)C=C[C@@]5(C)[C@]4(F)C(O)C[C@@]3(C)[C@]2(C(=O)CO)O1 (stereo partly specified),.,-,-,-,-,.
NC(=O)C1CCN(Cc2cc(=O)oc3cc(-c4ccccc4)c(O)cc23)CC1,-,.,.,.,.,.
O=C(CCN1CCc2ccccc2CC1)c1ccc2c(c1)OCCO2,-,4.6µM,4.1µM,4µM,6.3µM,-58
Cc1cccc(Cn2c(=O)n(CCCC(=O)NCc3ccco3)c(=O)c3ccccc32)c1,-,9.2µM,21µM,-,-,?
Cc1ccc2nc(CSc3nnc(Nc4ccccc4F)s3)cc(=O)n2c1,-,?,16µM,-,-,-
CCn1c(C)c(P(c2ccccc2)c2ccccc2)[n+]2ccccc12,-,2.31µM,1.46µM,-,-,-
CCC(C)(C)C1CCc2c(sc(NC(=O)C3CC3c3ccccc3)c2C#N)C1 (stereo unspecified),-,.,.,.,.,.
COCCNC(=O)CN(C)c1nc(-c2ccncc2)nc2ccccc12,-,.,.,.,.,.
O=C(c1cc(COc2cccc3cccnc23)on1)N1CCC[C@H]1CO,-,-,-,.,.,-64
NC(=O)CC(NC(=O)c1ccc(Br)cc1)c1ccc(N2CCCCCCC2)c([N+](=O)[O-])c1 (stereo unspecified),-,21µM,10µM,?,-,-
O=C(CCCn1c(=O)c2sccc2n(Cc2ccc(F)cc2)c1=O)NCc1ccco1,-,26µM,21µM,-,-,-
CC1CCC(C(C)C)C(OC(=O)COC(=O)c2cc(O)ccc2N)C1 (stereo unspecified),-,?,?,?,-,-80.4
Cc1nnc(NC(=O)CSc2nccn2C)s1,-,-,-,-,-,-
CCC(CC)c1nn2c(=O)cc(COc3ccc(NC(=O)c4ccccc4Cl)cc3)nc2s1,-,?,2.3µM,.,.,.
S=C(NCCSc1ccc(Cl)cc1)Nc1ccc(Nc2ccccc2)cc1,-,.,.,.,.,.
Cc1cc(C)cc(NS(=O)(=O)c2cnc(Cl)c(Cl)c2)c1,-,?,?,-,?,-
Cc1ccccc1OCc1ccc(-c2nc(C#N)c(NCc3cccnc3)o2)o1,-,15µM,21µM,.,.,.
Cc1cc(C)n(C(=O)Cn2nc(C(F)F)cc2C)n1,-,-,-,-,-,-
CC(=O)Oc1cc(OC(C)=O)c2c(c1)OC(c1ccc(OC(C)=O)c(OC(C)=O)c1)C(OC(C)=O)C2 (stereo unspecified),.,?,?,16µM!,-,.
CC1Cc2ccccc2N1C(=O)CSc1nncs1 (stereo unspecified),-,-,-,.,.,-
O=C(/C=C/c1ccncc1)c1ccc(N2CCOCC2)cc1,-,.,.,.,.,.
SMILES,LDHA inh,TDP1 cell CPT,DT40 TDP1 no CPT,VP16 counter,RORg inh,IL-1B inflam inh
CC(C)c1ccccc1OCCNC(=O)c1cccnc1,-,18µM,21µM,?,-,-
CCn1c(C)nc([N+](=O)[O-])c1Sc1ccc(F)cc1,-,?,16µM,-,-,?
COc1cccc(NC(=O)CSc2nnc(COc3ccccc3)n2Cc2ccco2)c1,-,.,.,.,.,.
COc1cc(CNC(=O)c2cnc3c(-c4cccc(C)c4)c(C)nn3c2C)cc(OC)c1OC,-,12µM,16µM,.,.,.
CCOc1cc(C(=O)NCCc2ccc(S(N)(=O)=O)cc2)cc(OCC)c1OCC,-,-,?,-,-,-
O=C(Cc1ccccc1)NC(Nc1cccc2ccccc12)C(Cl)(Cl)Cl (stereo unspecified),-,?,26µM,?,-,-
COc1ccc2cc3cc(C(=O)NCc4ccco4)oc3nc2c1,-,?,?,-,-,-
CC1C/C(=N/N=C2/NC(=O)CS2)CC(C)(C)C1 (stereo unspecified),-,-,-,5µM,2.2µM,-
CC(NC(=O)C12CC3CC(CC(C3)C1)C2)C(=O)NN=Cc1ccc([N+](=O)[O-])o1 (stereo unspecified),-,?,?,.,.,?
CC(=O)NCCCNC(=S)NCCCN(Cc1ccc(Cl)cc1)c1ccc(Br)cn1,-,?,?,.,.,.
Cc1ccc(CNC(=O)CSc2n[nH]c(-c3ccc(F)cc3)n2)cc1,-,?,16µM,.,.,.
COc1ccccc1NC(=S)NC(=O)Cc1ccccc1,-,-,-,.,.,-
COC(=O)C(C)(C)NC(=O)CNC(=O)OCc1ccccc1,-,.,.,.,.,.
CC1(C(=O)NCc2cccc(C(F)(F)F)c2)CCN1Cc1cc2ccccc2o1 (stereo unspecified),-,26µM,18µM,.,.,?
NS(=O)(=O)c1ccc(NCc2cc(Cl)ccc2OCc2ccc(F)cc2)cc1,-,?,?,-,?,-57
CCOCCCNC(=O)C(c1ccc(C)cc1)N(Cc1cccs1)C(=O)c1ccc(NC(C)=O)cc1 (stereo unspecified),-,20.6µM,18.4µM,.,.,.
N#CC1(NC(=O)CSc2ccc3c(c2)OCCCO3)CCCC1,-,.,.,.,.,.
N#CC1=C(N)Oc2ccc3ccccc3c2C1c1cccnc1 (stereo unspecified),-,3.66µM,5.17µM,-,-,-
COc1ccc2oc(C(=O)CCC(=O)O)c(N)c2c1,-,-,-,-,-,-
COc1ccc(-c2cc(C(=O)Nc3ccc(C(N)=O)cc3)c3ccccc3n2)cc1,-,8.2µM,6.51µM,-,-,.
Cc1ccc(/C=C/c2nc3ccccc3n2S(=O)(=O)c2cccc(Cl)c2)cc1,-,13µM,10.3µM,.,.,.
COc1cc(OC)c(C2C3=C(CC(C)(C)CC3=O)Nc3ccccc3N2C(C)=O)cc1OC (stereo unspecified),-,.,.,.,.,.
O=C(c1[nH]ncc1-c1ccccc1)C1CO1 (stereo unspecified),-,9.2µM,13µM,-,-,-73
COc1ccc(Cl)cc1C(=O)C1CCCN(Cc2cnc(N3CCOCC3)s2)C1 (stereo unspecified),-,?,29.1µM,-,-,-
CC(C)NC(=O)c1ccc(NC(=O)C(F)(F)C2(F)OC(F)(F)C(F)(F)C2(F)F)cc1 (stereo unspecified),-,.,.,.,.,.
CCc1noc(C)c1C(=O)OCC(=O)Nc1nc(-c2ccc(F)c(F)c2)cs1,-,?,14.6µM,.,.,-79.8
